# Screening results from PubChem BioAssay.
# LEDGF integ inh = blocks HIV-1 LEDGF/p75-dependent DNA integration; TR-FRET IN-LEDGF/p75 DNA integration, Eu/Cy5; inhibition, % at 3.7 µM; 0.64% of 370,000 active;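 active = inhibition above the screen-wide mean plus 3 SD, cut at about 13% in these data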;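 also: signal is the Cy5 over europium emission ratio at 671 and 618 nm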
# proKLK7 act = activators of human kallikrein-7 zymogen; purified proKLK7, EDANS-DABCYL substrate fluorescence; 100% is mature enzyme control, 0% vehicle; activation, % at 7 µM; 0.9% of 370,000 active;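 active = activation above the mean of all tested compounds plus 3 SD, computed per campaign excluding outliers beyond control limits, cut at about 13% in these data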
# Target sequence (P49862 whole entry, looked up): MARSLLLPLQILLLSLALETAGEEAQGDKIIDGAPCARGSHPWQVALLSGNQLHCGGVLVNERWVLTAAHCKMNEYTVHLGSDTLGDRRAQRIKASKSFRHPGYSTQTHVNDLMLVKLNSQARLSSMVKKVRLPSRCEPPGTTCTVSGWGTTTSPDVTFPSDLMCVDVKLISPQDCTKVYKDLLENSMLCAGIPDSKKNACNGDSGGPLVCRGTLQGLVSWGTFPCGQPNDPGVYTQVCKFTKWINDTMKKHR
# UHRF1 MBD2 ctr = human UHRF1 methylated DNA binding inhibitors; Q96T88; UHRF1 binding to methylated oligo, TR-FRET; inhibition, % at 4.4 µM; 0.75% of 370,000 active; AID 687016; in the data active = inhibition above about 21%;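 also: UHRF1 SRA domain binding a hemimethylated CpG hairpin DNA probe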
# MBD2 inh = blocks human MBD2 binding to methylated DNA. Q9UBB5. TR-FRET, MBD2 binding to methylated oligonucleotide. inhibition, % at 4.4 µM. 0.31% of 370,000 active. AID 686964; in the data active = inhibition above about 13%
# Rin1-Abl PPI inh = human Rin1-Abl interaction inhibition. TR-FRET Rin1/Abl binding, biochemical. 0.4% of 360,000 active. inhibition, % at 7.35 µM. P00519+Q13671; in the data active = inhibition above about 5%, passing the limit was not always enough
# Neddyl block = inhibitors of human cullin neddylation | TR-FRET cullin neddylation, biochemical | calls only at 25 µM | 0.58% of 360,000 active; in the data active = inhibition above about 36%
# IN multimer act = HIV-1 integrase multimerization activation, counter-screen | activation, % at 7.7 µM | shares compounds with LEDGF integ inh | 17% of 2,000 active | AID 1053131 | TR-FRET HIV-1 integrase multimerization, biochemical; in the data active = activation above about 8.9%
# TRFRET interf = TR-FRET optical interference, LEDGF/p75 integration counter-screen; shares compounds with LEDGF integ inh; TR-FRET optical interference counterscreen, HIV-1 IN multimerization; inhibition, % at 7.7 µM; 2,000 tested, under 10 active;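 active = inhibition above the mean over all tested compounds plus 3 SD, which no compound reached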
# IN-LEDGF confirm = confirmation of HIV-1 LEDGF/p75-dependent integration inhibitors; shares compounds with LEDGF integ inh; TR-FRET LEDGF/p75-dependent HIV-1 integration, biochemical; inhibition, % at 3.7 µM; 36% of 2,000 active; AID 1053136; in the data active = inhibition above about 14%
# Hits are given with their value; - = inactive; . = no result given; + = active, no number; ! = not active in a repeat. An excerpt weighted towards active compounds, which were near 3.1% of everything screened.
SMILES,LEDGF integ inh,proKLK7 act,UHRF1 MBD2 ctr,MBD2 inh,Rin1-Abl PPI inh,Neddyl block,IN multimer act,TRFRET interf,IN-LEDGF confirm
Cc1cc(-c2csc(N)n2)c(C)n1C,22,-,-,-,-,-,-,-,53
O=C1CC(c2ccco2)CC(O)=C1C=NCC1NCCc2ccccc21 (configuration not stated),23,-,-,-,-,-,-,-,-
O=C1N[C@@H](c2ccccc2)COC(=O)[C@@H](Cc2ccc(F)cc2)C/C=C\C[C@@H]1CC(=O)N(CCO)Cc1ccccc1,-,-,-,-,-,-,.,.,.
CCc1nnc(N/N=C/c2cccs2)n1N,44,-,-,-,-,-,-,-,-
c1ccc2c(c1)[nH]c1ccccc12,-,-,-,-,-,-,.,.,.
O=C(COC(=O)C1CCN(S(=O)(=O)c2ccc3c(c2)OCCO3)CC1)NC1CCS(=O)(=O)C1 (configuration not stated),81,-,-,-,-,-,-,-,-
CCOc1cc(C(=O)Nc2cc(OC)cc(OC)c2)ccc1OCC(=O)N1CCOCC1,-,-,-,-,-,-,.,.,.
Cc1ccc(NC(=O)C2CCN(C(=O)c3cccs3)CC2)cc1,-,-,-,-,-,-,.,.,.
COc1ccc(Cl)cc1N(CC(=O)Nc1cccc(SC)c1)S(C)(=O)=O,40,-,-,-,-,-,-,-,-
Cc1cc(-c2csc(N)n2)c(C)n1Cc1ccco1,24,-,-,-,-,-,17,-,80
O=C(c1coc(=O)c(Br)c1)N1CCCc2ccccc21,19,-,-,-,-,+,-,-,17
COc1ccc(NC2=C(C(C)=O)C(c3ccc(OC)c(OC)c3)C(C(C)=O)C(C)(O)C2)cc1 (configuration not stated),-,-,-,-,-,-,.,.,.
Cc1cc(=O)oc2cc3c(cc12)OCCO3,29,-,-,-,-,.,-,-,-
CC(C(=O)N1CCCC1)N(c1ccc(Cl)cc1)S(C)(=O)=O (configuration not stated),-,-,-,-,-,-,.,.,.
COc1ccccc1C(=O)OC(C)CN1CCN(C)CC1 (configuration not stated),-,-,-,-,-,-,.,.,.
O=C(OCC(=O)c1ccc[nH]1)c1ccc(Br)cc1,-,-,-,-,-,-,.,.,.
O=c1cc(-c2ccc(O)cc2)oc2cc(O)c(C3OC(CO)C(O)C(O)C3O)c(O)c12 (configuration not stated),21,-,-,-,-,-,30,-,48
CCN(CC)C(=O)C(Sc1ccccc1)c1ccccc1 (configuration not stated),-,-,-,-,-,-,.,.,.
O=c1/c(=C\c2cc([N+](=O)[O-])cc([N+](=O)[O-])c2O)sc2nc3ccccc3n12,.,.,.,.,-,-,.,.,.
CCSC(=O)N1c2ccc(OC)cc2C=CC1C#N (configuration not stated),-,-,-,-,-,-,.,.,.
Cc1noc(C)c1COc1ccccc1C(=O)NC(C)CCc1ccccc1 (configuration not stated),-,-,-,-,-,-,.,.,.
CN(C(=O)c1ccccc1OCc1ccc(F)cc1)c1c(N)n(Cc2ccccc2)c(=O)[nH]c1=O,55,-,-,-,-,-,-,-,-
COc1cc(C=C2C(=O)C=CC2=O)ccc1O,93,-,97,102,.,-,-,-,24
CCOC(=O)C(C(C)=O)c1c(Br)c(O)c(O)c2c(C(=O)c3ccc(C)cc3)coc12 (configuration not stated),26,-,-,-,-,-,-,-,14
COCCNC(=O)c1onc(CSc2cccc(OC)c2)c1C(=O)NCCOC,-,-,-,-,-,-,.,.,.
SMILES,LEDGF integ inh,proKLK7 act,UHRF1 MBD2 ctr,MBD2 inh,Rin1-Abl PPI inh,Neddyl block,IN multimer act,TRFRET interf,IN-LEDGF confirm
CN1CCN(c2ncnc3c2ncn3[C@H]2CN(Cc3ccc(Cl)cc3)C[C@@H](CO)O2)CC1,14,-,-,-,-,-,-,-,-
CCCC(=O)Oc1ccc(N(C(=O)CCC)S(=O)(=O)c2cccs2)cc1,-,-,-,-,-,-,.,.,.
O=C(N/N=C/c1ccc2ncccc2c1)c1cc(-c2cccs2)nc2ccccc12,23,-,-,-,-,.,-,-,-
CCOC(=O)C1=C(C)N[C@@]2(O)c3ccccc3C(=O)[C@@]12O,-,-,-,-,-,-,.,.,.
CC1(C)OC(C)(C)/C(=C/Nc2ccc(O)cc2)C1=O,21,-,-,-,-,-,45,-,31
COc1ccccc1C(=O)NCC(=O)OCc1nnc(-c2ccccc2)o1,-,-,-,-,-,-,.,.,.
COc1cc(-c2ccc3c(=O)c4ccccc4sc3c2)cc(OC)c1OC,16,-,-,-,-,-,9.3,-,-
O[C@H](COc1ccc(F)cc1)CN1CCC(C(O)(c2ccccc2)c2ccccc2)CC1,-,-,-,-,.,.,.,.,.
COc1ccc(CNC(=O)CN(c2ccc(C)cc2)S(=O)(=O)c2c(C)nn(C)c2C)cc1,-,-,-,-,-,-,.,.,.
Cn1nc(C(=O)NNC(=O)CCc2ccccc2Cl)c2ccccc2c1=O,-,-,-,-,-,-,.,.,.
COc1ccccc1-c1coc2c(CN3C(C)CCCC3C)c(O)ccc2c1=O (configuration not stated),-,-,-,-,-,.,.,.,.
Cc1ccc(S(=O)(=O)NC2=C(N3CCN(c4ccccc4F)CC3)C(=O)c3ccccc3C2=O)cc1,15!,-,-,-,-,-,-,-,-
Cc1cccc(C)c1NC(=O)NCCSc1snnc1C,15,-,-,-,-,-,-,-,-
COc1cc(/C=C2\C(=O)N(c3ccc(NC(C)=O)cc3)N=C2c2ccccc2)ccc1O,44,-,-,-,-,-,-,-,-
NS(=O)(=O)c1ccc(CCNC(=O)c2ccc[nH]c2=S)cc1,-,-,-,-,-,-,.,.,.
C=CCn1c(C)cc(C(=O)Cn2ncc(Cl)c(Cl)c2=O)c1C,26,-,-,-,-,-,26,-,39
Cc1ccc2nc(N(CCN(C)C)C(=O)/C=C/c3cccs3)sc2c1,-,-,-,-,-,-,.,.,.
O=C(Cn1nnc(-c2ccncc2)n1)Nc1ccc(F)cc1F,-,-,-,-,.,.,.,.,.
